# Screening data deposited in PubChem BioAssay by National Center for Advancing Translational Sciences (NCATS).
# A selection: hits, their analogues and other compounds. The true share with any hit is near 12%.
# JMJD2A Tudor: inhibitors of human JMJD2A Tudor domain. 390,000 compounds, 4.4% hits. AID 504339. O75164. AlphaScreen JMJD2A-Tudor / H3K4me3 peptide binding. Potency, µM (doses to about 114 µM), for the others: top-dose activity change, negative = inhibition, hits mostly inhibitors; further: potency means the concentration at half of the fitted maximal effect; on the % scale 0 is the no-effect control and ±100 the full control effect; nearly all actives have a fitted effect of over 50% in size
# G9a inh: blocks human histone lysine methyltransferase G9a; Q96KQ7; G9a H3K9 monomethylation, AlphaScreen, 2 h; Potency, µM (titrated, usually from 102 µM), for inactives: top-dose activity, negative = inhibition, most hits filed as inhibitors; 350,000 compounds, 8.8% hits; further: potency means the concentration at half of the fitted maximal effect; on the % scale 0 is the no-effect control and ±100 the full control effect; nearly all actives have a fitted effect of over 75% in size
# Target sequence (Q96KQ7 913-1193 limits assumed): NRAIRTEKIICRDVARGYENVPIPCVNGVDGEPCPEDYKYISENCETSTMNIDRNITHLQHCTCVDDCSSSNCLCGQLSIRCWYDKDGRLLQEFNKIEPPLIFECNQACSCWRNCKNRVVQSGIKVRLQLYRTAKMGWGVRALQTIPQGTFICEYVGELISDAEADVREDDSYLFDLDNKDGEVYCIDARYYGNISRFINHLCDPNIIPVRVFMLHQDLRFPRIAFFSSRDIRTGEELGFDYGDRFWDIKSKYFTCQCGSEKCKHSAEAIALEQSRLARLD
#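 AlphaScreen detection with an anti-monomethyl H3K9 antibody quantified product after a 2 h room-temperature reaction containing 500 nM biotinylated H3K9 peptide, 20 µM SAM and 20 nM enzyme, which had been preincubated 15 min with compound.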
# BAZ2B block: BAZ2B (human) inhibition; AlphaScreen BAZ2B-H3K14Ac peptide displacement; Potency, µM (series often up to 114 µM), inactives show at the highest dose activity change, negative = inhibition, actives largely listed as inhibitors; 360,000 compounds, 4.4% hits; AID 504333; further: potency means the concentration at half of the fitted maximal effect; on the % scale 0 is the no-effect control and ±100 the full control effect; nearly all actives have a fitted effect of over 60% in size
#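 AlphaScreen luminescence quantifies BAZ2B engagement of H3K14Ac peptide; the protein and biotinylated peptide are both at 50 nM final, buffer PBS pH 7.4 with 0.01% Tween-20, all steps at room temperature.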
# HP1b binding inh: HP1-beta chromodomain-methylated histone interaction inhibition | P83916 | 390,000 compounds, 0.56% hits | Potency, µM (series often up to 114 µM), for inactives: top-dose activity change, negative = inhibition, hits mostly inhibitors | AlphaScreen HP1-beta / biotin-H3K9me3 peptide binding; further: potency means the concentration at half of the fitted maximal effect; nearly all actives have a fitted effect of over 70% in size
# Target sequence (P83916 whole entry, looked up): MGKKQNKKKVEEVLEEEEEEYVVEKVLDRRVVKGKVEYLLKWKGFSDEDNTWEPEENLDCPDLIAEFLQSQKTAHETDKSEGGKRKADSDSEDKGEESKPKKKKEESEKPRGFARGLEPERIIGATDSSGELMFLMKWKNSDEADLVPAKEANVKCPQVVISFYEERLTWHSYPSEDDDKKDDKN
#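 Compound inhibition of the preformed complex between 50 nM HP1-beta and 50 nM biotinylated H3K9me3 peptide was read by AlphaScreen. Buffer was PBS pH 7.4 with 0.01% Tween-20. Incubations ran 30 min at room temperature, with 10 ug/mL donor/acceptor beads.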
# PLK1 PBD block: inhibitors of human PLK1 polo-box domain binding | Potency, µM, inactives show max response, negative = inhibition, usual class: inhibitors | AID 720504 | P53350 | Plk1 PBD binding of FITC phosphopeptide, fluorescence polarization | 360,000 compounds, 2.8% hits; further: potency means the concentration at half of the fitted maximal effect; series mostly up to about 57 µM; on the % scale 0 is the no-effect control and ±100 the full control effect; nearly all actives have a fitted effect of over 65% in size
# PI5P4Ka inh: blocks human PI5P4K alpha kinase activity; max response, %; P48426; PI5P4Kalpha enzyme, ADP-Glo luminescence, 60 min; stronger effect = lower value; 330,000 compounds, 1.2% hits; AID 652105; active means max response of -50% or lower; inconclusive means between -30% and -50%; inactive means -30% or higher; further: value at the top dose of about 77 µM; on the % scale 0 is the no-effect control and ±100 the full control effect
#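 qHTS, 1536-well: enzyme/substrate mix, compound by pin tool, 5 microM ATP final; RT 60 min; ADP-Glo reagents 1 (45 min) then 2 (30 min); luminescence.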
# Numbers without * were called inactive; ? = inconclusive; / = not tested or not shown; ! = a repeat was not active; [ ] = dose if it differs, or a comment. Unless noted, the call rests on the fitted dose curve; in most records, active means well fitted curve in the direction sought with a large enough effect; inconclusive means small, poorly fitted or top-dose-only effect, or another doubt; inactive means no such curve, though single readings can be large; an effect the other way counts as inactive or inconclusive.
SMILES,JMJD2A Tudor,G9a inh,BAZ2B block,HP1b binding inh,PLK1 PBD block,PI5P4Ka inh
COc1ccccc1-c1sc2ccccc2c1-c1ccc(OCCN2CCCCC2)cc1,35µM*,/,/,?,-3%,6
CC(=O)c1ccc(NC(=O)Cn2c(=O)oc3cc(S(=O)(=O)N4CCCCC4)ccc32)cc1,-3%,7%[59 µM],5%,35%,/,/
O=c1cc(CSc2nnc(Nc3ccccc3F)s2)nc2sccn12,-13%,?,-23%,8%,-16%,-21
CCOCCCNC(=O)c1ccc2c(=O)n(CCCOCC)c(=S)[nH]c2c1,-11%,10µM*,-19%,35%,-14%,4
COc1ccccc1-c1cc2nc(C)c(CCC(=O)NCc3cccc(Cl)c3)c(C)n2n1,-13%,2%[59 µM],7%,29%,/,/
COc1ccccc1CN1CC(C(=O)NCCn2ccc(C)n2)CCC1=O (configuration not stated),-1%,6%,2%,27%,2%,7
CCOc1ccc(-c2cc(C(=O)NCCCOC)c3c(-c4ccc(CC)cc4)[nH]nc3n2)cc1,-7%,10%[59 µM],-2%,8%,/,/
Cn1c(-c2cnn(-c3ccccc3)c2-n2cccc2)n[nH]c1=S,8.9µM*,8.9µM*,-37%,13%,-4%,-6
C[C@]12O[C@H](C[C@]1(O)CO)n1c3ccccc3c3c4c(c5c6ccccc6n2c5c31)CNC4=O,/,-25%[12.7 µM],/,/,/,/
CCOC(=O)/C=C1\SCC(=O)N1CC(=O)c1ccc[nH]1,-30%,-4%[59 µM],-33%,21%,-1%,-53*
O=C(Nc1ccccc1)Nc1ccc(F)c([N+](=O)[O-])c1,-26%,-8%[59 µM],-6%,6%,2%,-1
CCCCC(=O)c1ccc(OC(=O)c2ccc([N+](=O)[O-])cc2)cc1,50µM*,/,/,?,-5%,-1
COc1ccc(NC(=O)CN2CCN(CC(=O)Nc3ccccc3F)CC2)cc1OC,-19%,45µM*!,-5%,34%,-7%,2
O=C(c1cccs1)N1C[C@@H](n2cc(-c3ccc(F)cc3)nn2)[C@H](O)C[C@@H]1c1ccccc1,/,/,/,/,-6%,6
C[C@H](CO)N1C[C@H](C)[C@@H](CN(C)C(=O)Oc2ccccc2)OCc2cn(nn2)CCCC1=O,/,/,/,/,-17%,0
Nc1nc(N)c2ncc(C(=O)CCc3ccccc3)nc2n1,14µM*,40µM*,?,-26%,4.7µM*,?
Cc1cc2ccccn2c1C(=S)NC(=O)c1ccccc1,50µM*,?,14µM*,?,-13%,5
O=C(Nc1ccc(F)cc1)C1=CC(=O)N2CCN=C2S1,/,1µM*,?,/,/,/
C=CC(=O)Nc1cccc(Oc2cc(Cl)nc3[nH]ccc23)c1,-23%,/,/,21%,-4%,0
O=C(COc1c(Br)cc(Br)c2cccnc12)Nc1ccccc1F,-22%,45µM*,50µM*,18%,-20%,?
COc1ccc(/C=C/C(=O)NC(=S)NNC(=O)Cc2cccs2)cc1OC,-9%,3.5µM*,6%,10%,-19%,-16
c1ccc(-c2cnc(-c3ccccc3)nn2)cc1,-17%,/,/,20%,-5%,-6
O=C(C1=C(O)C(=O)N(CCN2CCOCC2)C1c1ccc(F)cc1)c1cc2ccccc2o1 (configuration not stated),-25%,35µM*,-24%,11%[57 µM],-12%,-1
COc1cc(/C=N/NC(=O)CSc2cc(C)c(Br)cc2C)ccc1O,2%,2%,4%,15%,-2%,-12
COc1ccc(CCN2CC(C(=O)NCCc3ncccc3C)CCC2=O)cc1 (configuration not stated),/,/,/,/,-14%,1
SMILES,JMJD2A Tudor,G9a inh,BAZ2B block,HP1b binding inh,PLK1 PBD block,PI5P4Ka inh
COc1ccc(OC)c(CCNC(=O)CN2C(=O)COc3ccc(S(=O)(=O)N4CCC(C)CC4)cc32)c1,-25%,-2%[59 µM],-21%,17%,/,/
COC(=O)CC1Oc2ccc(C)cc2-n2cc(-c3ccc(C)cc3)nc21 (configuration not stated),-29%,?,50µM*,7%,/,/
COc1ccccc1C(=O)NNC(=O)c1cccc([N+](=O)[O-])c1,-11%,/,-9%,16%,-10%,-4
O=C(c1ccc(CNS(=O)(=O)c2ccc(Br)cc2)cc1)N1CCCCCC1,-15%,/,-9%,22%,1%,0
COc1ccc(C2=NN3C(C2)c2ccccc2OC32C(=O)N(C)c3ccccc32)cc1 (configuration not stated),-24%,25µM*,-7%,16%,-13%,?
CCOc1ccc(-n2c(Cc3cc(=O)[nH]c(=O)[nH]3)nnc2SCC(=O)NC2CCCC2)cc1,9%,?,-3%,23%,-1%,-11
CCOC(=O)c1ccc(NC(=O)CN2C(=O)NC3(CCC(C)CC3)C2=O)cc1 (configuration not stated),-17%[57.1 µM],3%,-15%,16%,-4%,4
Cc1cc(C)c2c(CC(=O)Nc3c(C(=O)c4ccc(F)cc4)oc4ccccc34)coc2c1,-22%,6%[59 µM],-6%,58%,/,/
Cc1ccccc1OCCOCCN1CCCCCC1,?,40µM*,?,?,1%,-1
CC(C)(C)c1cc(CNC2CS(=O)(=O)C[C@@H]2O)cc(C(C)(C)C)c1O (some centres not stated),-23%,18µM*,?,38%,?,0
Cc1c(Cl)cccc1NC(=O)Cn1cnc2nc3c(cc2c1=O)CCCC3,?,-6%[59 µM],5%,26%[57 µM],/,/
O=C(CSc1ncccn1)N1CCN(C(c2ccccc2)c2ccccc2)CC1,-19%,5.6µM*,-7%,-1%,0%,-8
O=C(O)CCc1ccc(S(=O)(=O)Nc2ccc(OCc3ccccc3)cc2)cc1,-24%,45µM*,-14%,10%,-11%,-13
CC(NC(=O)c1cc(S(=O)(=O)N2CCOCC2)ccc1N1CCCC1)c1ccc(Cl)c(Cl)c1 (configuration not stated),-1%,?,-3%,22%,2%,0
Cc1ccc(C(=O)CC2(O)C(=O)N(C)c3ccccc32)o1 (configuration not stated),-21%,50µM*,0%,41%,-8%,-9
CCCCN1C2=NC(c3ccccc3)CN2c2ccccc21 (configuration not stated),-12%,/,/,29%,-1%,0
COc1ccc(-n2cc(-c3ccc(OC)c(OC)c3)[nH]c2=S)cc1,3.2µM*,0.89µM*,1%,?,24µM*,-14
